Bioassay records: PubChem BioAssay, National Center for Advancing Translational Sciences (NCATS)
Tau fluor counter: counter-screen for tau fibril formation inhibitors; tau K18 P301L Alexa594 fluorescence, heparin fibrillization; Potency, µM (titrated, usually from 57.7 µM), for the others: at the top dose activity change, negative = decrease; 280,000 tested, 0.93% active; also: nearly all actives have a fitted effect of over 55% in size
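Human tau K18 P301L (15 uM unlabeled, 0.24 uM Alexa 594-labeled) in 100 mM sodium acetate pH 7 with 20 uM heparin, 6 hr at 37 C. ThT 30 uM added, 1 hr ambient; Alexa 594 FP and total fluorescence read at 555/632 nm.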
TR SRC2 fluor cs: counter-screen for TRb-SRC2 inhibitors: fluorescence interference. TRb/SRC2 Texas Red total fluorescence interference. Potency, µM (top dose mostly 106 µM), inactives show at the highest dose fluorescence change, negative = quenching. AID 1479. 280,000 tested, 0.29% active; active = well fitted curve in either direction with a large enough effect; inconclusive = small, poorly fitted or top-dose-only effect
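Flags fluorescent or light-absorbing compounds by total fluorescence, S + 2P, at 555 nm excitation and 632 nm emission. Mixture: 20 nM Texas Red SRC2 peptide, 0.6 uM human TRb LBD, 1 uM T3, 5% DMSO; compound exposure 5 h at ambient temperature.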
Tau ThT inhib: blocks human tau fibril formation measured by thioflavin T | recombinant tau K18 P301L (four-repeat tau fragment), heparin-induced fibrillization, ThT fluorescence | Potency, µM (titrated, usually from 57.4 µM), for the others: at the top dose activity, negative = inhibition, most hits filed as inhibitors | AID 1460 | 270,000 tested, 2.1% active | P10636; also: nearly all actives have a fitted effect of over 55% in size
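Tau K18 P301L fragment (15 uM unlabeled plus 0.24 uM Alexa 594-labeled) in 100 mM sodium acetate pH 7 with compound, fibrillization induced by 20 uM heparin for 6 hr at 37 C. Thioflavin T (30 uM) added, fluorescence read after 1 hr (ex 450, em 510 nm).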
Tau FP inhib: blocks human tau fibril formation measured by polarization. 280,000 tested, 0.39% active. AID 1468. Potency, µM (top dose mostly 57.7 µM), for inactives: at the top dose activity, negative = inhibition, hits mostly inhibitors. K18 P301L tau heparin fibrillization, Alexa594 FP, 6 h; also: nearly all actives have a fitted effect of over 55% in size
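Human K18 P301L fragment (15 uM unlabeled plus 0.24 uM Alexa 594-labeled) in 100 mM sodium acetate pH 7 with compound, aggregation induced by 20 uM heparin for 6 hr at 37 C. ThT (30 uM) added for 1 hr, then Alexa 594 FP read.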
TRb SRC2 PPI: inhibitors of human thyroid hormone receptor beta-SRC2 interaction; P10828; TRbeta-SRC2 peptide binding, fluorescence polarization; receptor liganded with 1 µM T3; Potency, µM (titrated, usually from 106 µM), for the others: top-dose activity change, negative = inhibition, usual class: inhibitors; 280,000 tested, 0.065% active; AID 1469;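 also: plate controls were bound peptide for no effect and peptide without receptor for full effect; nearly all actives have a fitted effect of over 50% in size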
Target sequence (P10828 whole entry, looked up): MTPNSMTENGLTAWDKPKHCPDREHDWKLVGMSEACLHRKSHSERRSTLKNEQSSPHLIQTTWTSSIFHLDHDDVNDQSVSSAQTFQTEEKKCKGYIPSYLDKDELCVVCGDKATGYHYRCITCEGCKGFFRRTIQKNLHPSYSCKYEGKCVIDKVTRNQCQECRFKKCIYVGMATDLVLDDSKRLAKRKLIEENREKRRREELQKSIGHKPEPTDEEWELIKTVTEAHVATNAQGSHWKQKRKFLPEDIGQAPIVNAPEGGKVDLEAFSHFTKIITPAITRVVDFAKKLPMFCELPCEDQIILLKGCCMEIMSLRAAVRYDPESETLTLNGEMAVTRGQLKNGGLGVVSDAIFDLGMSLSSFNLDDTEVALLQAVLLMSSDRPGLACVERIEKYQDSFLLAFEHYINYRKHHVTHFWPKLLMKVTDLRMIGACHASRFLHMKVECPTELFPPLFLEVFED
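Assay buffer: 20 mM Tris-HCl, 100 mM NaCl, 10% glycerol, 1 mM EDTA, 0.01% NP-40, 1 mM DTT, 1 uM T3, 5% DMSO; TRb LBD 0.6 uM, Texas Red SRC2 20 nM; FP after 5 hr.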
An asterisk follows results filed as active; ? = inconclusive; . = no result shown; [ ] = remark or other dose. This is a sample that favours compounds with a hit; in the whole collection about 3% have one here. Unless noted, calls follow the shape of the dose curve; as a rule, active = well fitted curve in the direction sought with a large enough effect; inconclusive = small, poorly fitted or top-dose-only effect, or another doubt; inactive = no such curve, though single readings can be large; an effect the other way counts as inactive or inconclusive. Unless noted, % is scaled to controls: 0 for no effect and ±100 for the full control effect; potency is read from the fitted curve at half-maximal effect.

SMILES	Tau fluor counter	TR SRC2 fluor cs	Tau ThT inhib	Tau FP inhib	TRb SRC2 PPI
Oc1ccc(Br)cc1-c1nc2cnccn2c1NC1CCCC1	13µM*[quencher]	-5%	?	?	0%
O=C(Nc1cc(Sc2nc3ccccc3s2)cc([N+](=O)[O-])c1)c1ccccc1F	13µM*[quencher]	1%	-15%	?	3%
O=C(NN=C1CCN(Cc2ccccc2)CC1)c1cc2ccccc2cc1O	?	?	13µM*	1%	16%
COc1cc(Nc2nc(SCc3ccc(Cl)cc3)nc3ccccc23)cc(OC)c1	?	-6%	?	?	4%
CCOC(=O)c1ccccc1NC(=O)c1sc2ncn(Cc3cccc(F)c3)c(=O)c2c1C	-17%	-1%	-4%	-19%	-2%
CCOC(=O)c1c(N)sc2c1CCC(CC)C2 (stereo unspecified)	?	-9%	?	0%	-8%
COc1ccc(C2=NC(c3ccc(Cl)cc3)C(c3ccc(Cl)cc3)N2C(=O)N2CCNC(=O)C2)c(OC(C)C)c1 (stereo unspecified)	.	-23%	.	.	-4%
CCOc1ccc(-c2cn3c(n2)sc2cc(C(=O)NCCC4=CCCCC4)ccc23)cc1	-6%	2µM*[quencher]	5%	-12%	-11%
Cc1ccc(S(=O)(=O)Nn2c(O)c(C=C3N=c4ccccc4=N3)sc2=S)cc1	?	-4%	11µM*	-3%	-2%
O=C(Cn1ncc2c([nH]c3ccccc32)c1=O)NCCCN1CCN(c2ccc(F)cc2)CC1	-16%	8%	-12%	7%	10%
COc1ccc(Cn2c(O)c(C=Nc3ccc(O)cc3)c3ccccc3c2=O)cc1	4.5µM*[quencher]	-3%[53 µM]	?	?	-2%[53 µM]
C#CCCCO/N=C1/C[C@@H](O)[C@@H](O)[C@@H]2[C@@H]3C(=O)N(Cc4ccccc4)C(=O)[C@H]3CC[C@@H]12	-25%[11.6 µM]	3%[11.2 µM]	?	3%[11.6 µM]	-2%[11.2 µM]
CSc1cccc(NC(=O)c2c(Cl)cnn2C)c1	-2%	-1%	-2%	3%	-9%
O=[N+]([O-])c1cc(F)c2cccnc2c1O	-21%	?	7.9µM*	?	-16%
O=C1CC(N(CCc2ccccc2)C(=S)Nc2ccccc2)C(=O)N1c1ccc(Br)cc1 (stereo unspecified)	?	3%	?	7.9µM*	0%
Cc1cc(=O)n2[nH]c(N)c(N=Nc3ccccc3F)c2n1	-5%	-7%	11µM*	10%	2%
COC(=O)[C@@H](NC(=O)O[C@@H]1C(=O)c2cc(Br)ccc2O[C@H]1c1ccc2c(c1)OCO2)C(C)C	-12%	0%	-12%	-6%	0%
Cc1ccc(Nc2nc(N)c([N+](=O)[O-])c(NCc3ccccc3)n2)cc1	?	-2%	?	?	4%
CCc1ccc2c(c1)C(=O)C(=O)N2CC(=O)Nc1ccc(NC(=O)c2ccccn2)cc1	?	-2%	14µM*	-4%	-1%
CCc1nnc2c(Nc3cc(OC)c(Cl)cc3OC)nc3ccccc3n12	-9%	-1%	-5%	-5%	-4%
C=CCOc1ccc(/C=C2\SC(=S)N(C(C(=O)O)c3ccccc3)C2=O)cc1 (stereo unspecified)	-4%	-1%	22µM*	-6%	0%
CCOc1ccc(CCn2c3c(c(=O)[nH]c2=O)C(NC(=O)c2cccc(F)c2)(C(F)(F)F)C(=O)N3)cc1OCC (stereo unspecified)	-7%	?	-2%	-8%	4%
CCOC(=O)c1ccccc1NC(=O)c1cn(CC(C)C)c(=O)c2cc(OC)c(OC)cc12	-9%	0%	?	0%	-2%
COc1ccc(OCCNc2cc(N3CCOCC3)ccc2[N+](=O)[O-])cc1	?	-6%	5µM*	-1%	4%
O=C(/C=C/c1ccco1)NC(=S)Nc1ccc(N2CCCC2)cc1	?	-3%	3.5µM*	-13%	-3%
CCOC(=O)c1c(C)[nH]c2cc(Br)c(O)cc12	-10%	-9%	?	4%	-11%
